# Reference: PubChem BioAssay AID1851 (National Center for Advancing Translational Sciences (NCATS), 2009)
# Out of some 16,000 compounds screened, about 5,700 (36%) were called active. About 24% were inconclusive and are not listed. Some of the results follow. Values without a mark were called inactive. Calls come from the whole dose curve; as a rule, active = well fitted curve in the direction sought with a large enough effect; inconclusive = small, poorly fitted or top-dose-only effect, or effect the other way; inactive = no such curve, though single readings can be large or run the other way.
# Molecular target: Cytochrome P450 1A2 (Homo sapiens) (UniProt P05177)
# Sequence (P05177 whole entry, looked up): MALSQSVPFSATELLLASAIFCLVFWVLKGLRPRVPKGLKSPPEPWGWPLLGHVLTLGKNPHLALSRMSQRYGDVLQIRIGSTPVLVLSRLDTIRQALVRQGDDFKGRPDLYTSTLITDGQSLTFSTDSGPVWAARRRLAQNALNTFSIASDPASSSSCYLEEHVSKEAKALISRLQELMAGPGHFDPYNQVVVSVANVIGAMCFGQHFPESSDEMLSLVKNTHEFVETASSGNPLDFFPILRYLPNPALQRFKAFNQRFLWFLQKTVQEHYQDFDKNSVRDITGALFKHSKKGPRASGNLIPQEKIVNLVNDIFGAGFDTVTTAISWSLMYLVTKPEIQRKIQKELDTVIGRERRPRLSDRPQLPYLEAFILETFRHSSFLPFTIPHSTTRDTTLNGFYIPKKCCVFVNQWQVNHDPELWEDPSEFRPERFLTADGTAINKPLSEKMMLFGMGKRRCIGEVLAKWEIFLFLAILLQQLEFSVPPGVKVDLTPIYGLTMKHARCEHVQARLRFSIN
# Assay: Cytochrome panel assay with activity outcomes
# Conditions: recombinant CYP, pro-luciferin dealkylation, luminescence, p450-cyp1a2; series mostly up to 57.1 µM
# % is set by controls: 0 for no effect and ±100 for the full control effect.
SMILES,AC50,"activity, negative = inhibition"
Cn1cccc1C(=O)N1CCC2(CCN(Cc3nccs3)CC2)CC1,inactive,–
CN(C)c1ccc(O)c2c1C[C@H]1C[C@H]3[C@@H](N(C)C)C(=O)C(C(N)=O)=C(O)[C@]3(O)C(=O)C1=C2O,inactive,–
O=C(NNC(=O)c1cc2cc3ccccc3nc2s1)c1cccc(C(F)(F)F)c1,inactive,–
CN1CCN(NC(=O)CN2C(=O)/C(=C/c3c(Cl)cccc3Cl)SC2=S)CC1,inactive,–
O=C(CSCc1ccccc1)Nc1ccc(S(=O)(=O)N2CCOCC2)cc1,inactive,–
CCOC(=O)N1CCN(CC(=O)c2ccc3c(c2)CCN3)CC1,inactive,–
CCCCC[C@H](CC(=O)NO)C(=O)N[C@@H](C(=O)N1CCC[C@H]1CO)C(C)C,inactive,–
COc1ccc(CNn2c(C)nc3ccccc3c2=O)cc1,12.6 µM (active),–
C=CCSc1nnc(NC(=O)COc2ccc3ccccc3c2)s1,inactive,–
O=C1C2C3c4ccccc4C(c4ccccc43)C2C(=O)N1c1nc(-c2ccccc2)cs1 (stereo not drawn),inactive,–
C[C@]12CC[C@H]3c4ccc(O)cc4CC[C@@H]3[C@H]1CC[C@@H]2OC(=O)CCC1CCCC1,–,-12.2% [at 11.4 µM]
COC(=O)N1CCC[C@@]2(CCN(c3ccccn3)C2)C1,15.8 µM (active),–
Cc1ccc(SCCNC(=S)Nc2ccc(C)c(C)c2)cc1,11.2 µM (active),–
CN(Cc1ccco1)c1ccnc(-c2ccoc2)n1,12.6 µM (active),–
Cc1c(NC(=O)C(Sc2ccccc2)c2ccccc2)cccc1[N+](=O)[O-] (stereo not drawn),inactive,–
NS(=O)(=O)c1cc2c(cc1Cl)N[C@@H](C(Cl)Cl)NS2(=O)=O,–,1.35% [at 25.6 µM]
COC(=O)N1CCC2(CCCN(Cc3ccccc3)C2)CC1,inactive,–
CC(=O)c1sc(N)c(C(=O)OC(C)C)c1C,3.55 µM (active),–
CCOC(=O)/C(=C/Nc1ccccc1)[N+](=O)[O-],2.82 µM (active),–
Cc1ccccc1OCCCN1CCCC1,inactive,–
COc1ccc2cc3cc(C(=O)Nc4ccc5c(c4)OCO5)oc3nc2c1,0.501 µM (active),–

SMILES,AC50,"activity, negative = inhibition"
CSc1ccc(NC(=O)Nc2cc(C)ccn2)cc1,0.501 µM (active),–
COC(=O)c1ccc(NC(=S)N2CCN(Cc3cccc(C)c3)CC2)cc1,inactive,–
CCn1c2ccccc2c2cc(N=C3SC(CC(=O)Nc4ccccc4OC)C(=O)N3C)ccc21 (stereo not drawn),inactive,–
O=c1c(-c2ccc(F)cc2)nc2cnc(N3CCNCC3)nc2n1Cc1cccs1,10 µM (active),–
CN(Cc1ccco1)c1ncnc2ccc(-c3cccc(C#N)c3)cc12,0.501 µM (active),–
Cc1nc(SCc2cccc(Oc3ccccc3)c2)n[nH]1,17.8 µM (active),–
COc1cccc(-c2nnc3sc(-c4ccc(C)cc4)nn23)c1,7.08 µM (active),–
CO[C@H]1C[C@@H]2C[C@H](O)C[C@@H](CC(=O)O[C@@H](/C=C\CC(C)C)C[C@@H]3CC[C@H](C)[C@@H](C1)O3)O2,–,-2.91% [at 11.4 µM]
CC(=O)Nc1ccc(Sc2ncccc2C(=O)Nc2ccc(F)cc2)cn1,inactive,–
Nc1nc(SCC(=O)O)[nH]c(=O)c1N,–,-10.3% [at 11.4 µM]
C[C@@]1(C(NC(=O)Cc2ccccc2)c2ccc(-c3ccccc3)cc2)C[C@H]1C1CCCCC1 (stereo partly drawn),inactive,–
CCS(=O)(=O)N1CCC(C(=O)NCCN2CCN(Cc3ccccc3)CC2)CC1,inactive,–
CCOC(=O)c1c(NC(=O)Nc2ccccc2)sc(C)c1C,3.55 µM (active),–
O=C(C1CCN(S(=O)(=O)N2CCOCC2)CC1)N1CCN(c2ccccc2)CC1,inactive,–
Cn1c(=O)c(-c2ccccc2)nc2cnc(N3CCNCC3)nc21,12.6 µM (active),–
CS(=O)(=O)Nc1cccc(-c2ccc3ncnc(Nc4ccc(F)cc4)c3c2)c1,0.794 µM (active),–
C=CCn1c(SCC(=O)Nc2c(C)n(C)n(-c3ccccc3)c2=O)nc2sc(C)c(-c3ccccc3)c2c1=O,inactive,–
Cc1cccc(-c2n[nH]c([N+](=O)[O-])n2)c1,14.1 µM (active),–
COc1ccc(C(=O)Nc2cc(OC)cc(OC)c2)cc1,12.6 µM (active),–
COc1ccc(-c2nc3cnc(N(C)C)nc3n(C[C@H]3CCCO3)c2=O)cc1,3.16 µM (active),–
O=C1CCC(c2ccc(-n3ccnc3)cc2)=NN1,0.158 µM (active),–

SMILES,AC50,"activity, negative = inhibition"
O=C(O)CCCCCCCC(=O)O,inactive,–
CCOc1ccc(CCNC(=O)C2CC(=O)N(C3CCCC3)C2)cc1OCC (stereo not drawn),10 µM (active),–
C=C[C@@]1(C)CC(=O)[C@@]2(O)[C@@]3(C)[C@@H](O)CCC(C)(C)[C@@H]3[C@H](OC(=O)CCN(C)C)[C@H](OC(C)=O)[C@@]2(C)O1,inactive,–
Cc1cc([N+](=O)[O-])ccc1NCc1ccccc1,2.82 µM (active),–
CC(=O)Nc1c(C(=O)N2CCOCC2)cnn1-c1ccc(C)c(C)c1,inactive,–
CCOC(=O)C1CCN(Cc2cnc(Oc3ccc(OC)cc3)s2)CC1,inactive,–
C[C@@H]1CCC[C@H](C)N1,inactive,–
COc1ccc(NC(=O)OC(C)C)cc1,11.2 µM (active),–
COc1ccc2cc3[n+](cc2c1OC)CCc1cc2c(cc1-3)OCO2,5.01 µM (active),–
O=C(OCC(=O)c1cccs1)c1cccc(C(=O)OCC(=O)c2cccs2)n1,15.8 µM (active),–
COc1ccc(CNc2ncnc3ccc(-c4c(C)noc4C)cc23)c(OC)c1,15.8 µM (active),–
COC(=O)c1ccccc1NC(=O)c1ccc(F)cc1,0.2 µM (active),–
N#Cc1cccc(-c2nc3cnc(N4CCOCC4)nc3n(C3CC3)c2=O)c1,2.51 µM (active),–
CCc1cc2c(Sc3nc4ccccc4s3)ncnc2s1,1.58 µM (active),–
Cc1cccc(-c2c3c(=O)n(C)c(=O)n(C)c3cn2C2CCCCC2)c1,inactive,–
O=C(N1CCOCC1)N1CCN(c2ccccc2)CC1,inactive,–
Cc1c(Cl)cccc1NC(=O)c1ccc(-n2ccnc2)nc1,0.794 µM (active),–
CC(=O)NCCNc1nc(-c2ccc3c(c2)OCO3)nc2ccccc12,2.51 µM (active),–
O=C(O)c1ccccc1C(=O)NCc1ccc(F)cc1,5.01 µM (active),–
COC(=O)C1(Cc2ccccc2)C2c3cc(C(=O)N4CCCC4)n(Cc4ccc(OC(F)(F)F)cc4)c3CC2CN1C(=O)c1ccccc1 (stereo not drawn),inactive,–
CN1CCN(c2nc3c(c(=O)n(C)c(=O)n3C)n2C)CC1,–,-16.8% [at 2.29 µM]
